Screening results (PubChem BioAssay)
SIRT5 block = blocks human SIRT5 desuccinylation of peptide | Q9NXA8 | Purified SirT5, succinyl-peptide AMC, trypsin-coupled fluorescence | inhibition, % at 15 µM | 330,000 tested, 1.1% active | AID 652115; in the data active = inhibition above about 15%; inconclusive = no clear call, values can overlap the other calls
Rtt109 HAT inh = C. albicans Rtt109 histone acetyltransferase inhibition. 330,000 tested, 0.16% active. purified Rtt109/Vps75, ThioGlo CoA-SH fluorescence, 4 h. inhibition, % at 34.9 µM;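 active = inhibition of at least 50% in every replicate; inconclusive = best replicate reaches 50% inhibition but some replicates fall short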
DENV2 CPE = DENV2-induced cell death inhibition; DENV2-infected cells, cytopathic effect rescue, plate reader; CPE inhibition, % at 9.99 µM; 350,000 tested, 1.7% active; in the data active = CPE inhibition above about 20%, passing the limit was not always enough; inconclusive = no clear call, values can overlap the other calls; tested in BHK-21 cells
ERp5 block = ERp5 (human) disulfide isomerase inhibition; ERp5 insulin aggregation, absorbance 650 nm, 90 min; inhibition, % at 9.99 µM; 350,000 tested, 0.05% active;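 active = mean replicate inhibition above about 25%, with every replicate also reaching it, limit read from the data, passing the limit was not always enough; inconclusive = only one of those two criteria met; inactive = neither criterion met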
PDI turbidity = inhibitors of human protein disulfide isomerase | PDI insulin aggregation turbidity, A650, 90 min | P07237 | inhibition, % at 10 µM | 350,000 tested, 0.052% active;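 active = mean inhibition across replicates of 30% or more, whatever share of single replicates reach that level; inconclusive = mean inhibition below 30% while every single replicate reaches 30%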
Target sequence (P07237 whole entry, looked up): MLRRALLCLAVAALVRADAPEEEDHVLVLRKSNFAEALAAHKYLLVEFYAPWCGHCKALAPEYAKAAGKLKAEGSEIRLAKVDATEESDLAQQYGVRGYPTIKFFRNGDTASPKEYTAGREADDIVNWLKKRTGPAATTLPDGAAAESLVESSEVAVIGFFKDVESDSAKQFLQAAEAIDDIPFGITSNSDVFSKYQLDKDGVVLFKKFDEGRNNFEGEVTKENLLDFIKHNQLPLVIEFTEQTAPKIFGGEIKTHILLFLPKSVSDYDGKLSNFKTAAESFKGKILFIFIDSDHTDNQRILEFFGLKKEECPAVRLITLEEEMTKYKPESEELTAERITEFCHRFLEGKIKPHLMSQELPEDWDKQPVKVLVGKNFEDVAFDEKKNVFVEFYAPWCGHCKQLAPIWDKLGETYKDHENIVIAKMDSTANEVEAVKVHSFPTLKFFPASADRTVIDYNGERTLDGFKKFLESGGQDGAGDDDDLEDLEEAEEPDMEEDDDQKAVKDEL
A number is an active result; – = inactive; ? = inconclusive; · = no result given; ! = not active in a repeat. In the library only some 2.3% were active in any assay of this set; here they are far more common.

SMILES	SIRT5 block	Rtt109 HAT inh	DENV2 CPE	ERp5 block	PDI turbidity
CCC(=O)N1C[C@@H](O)COC[C@@H]2O[C@@H](CC(=O)N3CCCCC3)CC[C@H]21	–	·	–	–	·
CCOc1ncccc1C(=O)OCC(=O)NCc1ccc(C(=O)OC)cc1	–	–	67	–	–
CO[C@H]1CN(C)C(=O)c2ccc(NS(C)(=O)=O)cc2OC[C@H](C)N(Cc2cncnc2)C[C@H]1C	–	·	–	–	·
C[C@H](CO)N1C[C@H](C)[C@@H](CN(C)S(=O)(=O)c2ccc(F)cc2)OCCCC[C@H](C)Oc2ccc(NS(=O)(=O)c3ccc(F)cc3)cc2C1=O	·	·	–	·	·
Cc1noc(C)c1S(=O)(=O)Nc1ccc2c(c1)C(=O)N([C@@H](C)CO)C[C@@H](C)[C@H](CN(C)Cc1ccc(C(F)(F)F)cc1)OCCCC[C@@H](C)O2	17	·	–	–	·
COc1ccc(S(=O)(=O)N(C)C[C@@H]2Oc3ccc(NS(=O)(=O)c4ccc(Cl)cc4)cc3C(=O)N([C@@H](C)CO)C[C@H]2C)cc1	–	·	–	–	·
COc1ccc(S(=O)(=O)N(C)C[C@H]2OCCCC[C@H](C)Oc3ccc(NS(=O)(=O)c4ccc(Cl)cc4)cc3C(=O)N([C@@H](C)CO)C[C@H]2C)cc1	17	·	–	·	·
CCCCNC(=O)c1onc(CSc2cccc(OCC)c2)c1C(=O)O	·	–	24	–	–
COc1cc2c(cc1OC)CN1CCc3cc(OC)c(OC)cc3C1C2 (stereo not given)	23	·	–	–	·
CCOc1cccc(CN2CCCC(N3CCN(c4cccc(Cl)c4)CC3)C2)c1O (stereo not given)	69	–	?	–	–
COc1ccc(-c2sc3ccccc3c2/C=C/c2ccncc2)cc1	–	–	20.5	–	–
CCN(CC(=O)Nc1ccc(NC(C)=O)cc1)C(=O)Cc1c(Cl)cccc1Cl	–	–	55	–	–
O=C(C[C@@H]1CC[C@H](NC(=O)Nc2ccccc2F)[C@H](CO)O1)NCc1ccc(-c2ccccc2)cc1	–	·	–	–	·
C[C@@H]1CCCCO[C@@H](CN(C)Cc2ccc(C(F)(F)F)cc2)[C@H](C)CN([C@@H](C)CO)C(=O)c2cc(NS(=O)(=O)c3ccc(Cl)cc3)ccc2O1	18	·	–	–	·
CC[C@]12c3[nH]c4cc(CCC(=O)N(C)C)ccc4c3CCN1C(=O)[C@@H](CC(=O)NCc1ccco1)C[C@@H]2C(=O)N1CCN(C(=O)C2CC2)CC1	–	–	25.1	–	–
C[C@@H]1CN([C@H](C)CO)C(=O)c2cc(C#Cc3ccccc3)cnc2O[C@@H]1CN(C)S(=O)(=O)c1ccccc1F	–	·	?	–	·
COCC(=O)N(C)C[C@@H]1Oc2ncc(C#CC(C)(C)O)cc2C(=O)N([C@H](C)CO)C[C@H]1C	–	·	–	–	·
Cc1nn(C)c(Sc2ccccc2N)c1[N+](=O)[O-]	–	153	–	–	–
C[C@@H]1CN([C@H](C)CO)C(=O)Cc2cc(NS(C)(=O)=O)ccc2O[C@@H]1CN(C)S(=O)(=O)c1cn(C)cn1	·	·	–	·	·
COc1cccc(NC(=O)Nc2ccc3c(c2)OC[C@H](C)NC[C@@H](C)[C@@H](OC)CN(C)C3=O)c1	–	·	–	–	·
Cc1cccc(N2C(S)=C(C#N)C(=O)NC2c2cccs2)c1 (stereo not given)	·	121	·	·	–
Cc1cc(C)c(C(=O)N(C)C2CCCN(Cc3ccccc3F)C2)o1 (stereo not given)	–	–	37	–	–
C[C@@H]1CN([C@H](C)CO)C(=O)Cc2cc(NS(=O)(=O)c3ccccc3)ccc2O[C@@H]1CN(C)Cc1ccc(Oc2ccccc2)cc1	–	·	30	–	·
Cc1ccc(CN(C(=O)c2ccccc2C)C2CCS(=O)(=O)C2)o1 (stereo not given)	–	72	–	–	–
C/C=C/c1ccc2c(c1)[C@H]1[C@H](CCN1S(=O)(=O)c1ccccc1)[C@H](CO)N2	–	·	–	–	·
SMILES	SIRT5 block	Rtt109 HAT inh	DENV2 CPE	ERp5 block	PDI turbidity
Cc1ccc(S(=O)(=O)Nc2ccc3c(c2)C(=O)N([C@H](C)CO)C[C@H](C)[C@@H](CN(C)C(=O)Nc2cccc4ccccc24)O3)cc1	–	·	41	–	·
COc1ccc2ccccc2c1/C=N/NC(=O)c1nnn(-c2nonc2N)c1C(C)C	28.3	–	–	–	–
CN(C)C(=O)C[C@H]1C[C@@H]2c3cc(NC(=O)C4CCC4)ccc3O[C@@H]2[C@H](CO)O1	–	·	–	–	·
Cc1ccc(Sc2ncccc2C(=O)NCc2cc([N+](=O)[O-])ccc2O)cc1C	–	–	58	–	–
CCCNC(=O)[C@H]1[C@H](CO)[C@H]2Cn3c(ccc(-c4cccc(F)c4)c3=O)[C@H]2N1C(=O)CC	–	·	–	–	·
COc1ccccc1CCN=C(N)NS(=O)(=O)c1ccc(F)cc1	–	–	55	–	–
C[C@@H]1CN([C@@H](C)CO)C(=O)c2cc(NS(=O)(=O)c3ccc(Cl)cc3)ccc2O[C@@H](C)CCCCO[C@@H]1CN(C)Cc1ccc(C(F)(F)F)cc1	18	·	–	–	·
C[C@@H]1CCCCO[C@@H](CN(C)C(=O)c2ccncc2)[C@@H](C)CN([C@H](C)CO)C(=O)c2cc(NS(=O)(=O)c3cn(C)cn3)ccc2O1	–	·	–	–	·
C#CCNC(=O)C[C@@H]1C[C@@]2(C(=O)OCC)CCC=C2N(Cc2cccc3ccccc23)C1=O	–	·	–	–	·
COc1ccc(NC(=O)/C=C/c2cccc(C(F)(F)F)c2)cn1	–	–	23	–	–
COc1ccc(NC(=O)Nc2ccc3c(c2)CC(=O)N([C@@H](C)CO)C[C@H](C)[C@@H](CN(C)C(=O)Nc2ccccc2)O3)cc1	–	·	46	–	·
CN1CCN(C(=O)C[C@@H]2C=C[C@@H](NC(=O)Nc3ccccc3F)[C@H](CO)O2)CC1	–	·	–	–	·
C[C@@H]1CN([C@@H](C)CO)C(=O)c2cccc(NC(=O)CCCCCC(=O)Nc3ccccc3N)c2O[C@@H]1CN(C)Cc1ccc2c(c1)OCO2	–	·	49.5	–	·
Cc1ccc(S(=O)(=O)Nc2ccc3c(c2)C(=O)N([C@H](C)CO)C[C@H](C)[C@@H](CN(C)S(=O)(=O)c2ccccc2)OCCCC[C@H](C)O3)cc1	–	·	–	–	·
C[C@@H]1CN([C@@H](C)CO)C(=O)CCCn2nncc2CO[C@H]1CN(C)C(=O)Nc1ccc(C(C)(C)C)cc1	–	·	22	–	·
Cc1cc2nc(-c3cccc(Cl)c3)c(CC3CCCCC3)n2c(C)c1Br	–	·	98	–	·
C=CC(=O)N(CCC)C(c1ccccc1)c1ccccc1OC (stereo not given)	21	–	–	–	–
CC1(C)C2CCC1(C)C(OCC[N+](C)(C)CC(=O)OC1CCCCC1)C2 (stereo not given)	–	58	–	–	–
CN(C)C(=O)[C@H]1[C@H](CO)[C@H]2Cn3c(ccc(C4=CCCCC4)c3=O)[C@@H]1N2Cc1ccncc1	–	·	36	–	·
O=C(Nc1cccc(Cl)c1)N1C[C@H]2[C@@H](c3ccccc31)[C@@H](CO)N2C(=O)C1CC1	–	·	–	–	·
C[C@@H]1CN([C@H](C)CO)C(=O)Cc2cc(NC(=O)Cc3cn(C)c4ccccc34)ccc2O[C@H]1CN(C)S(=O)(=O)c1cccs1	–	·	–	–	·
Cc1ccc(S(=O)(=O)Nc2ccc3c(c2)C(=O)N([C@@H](C)CO)C[C@H](C)[C@H](CN(C)S(=O)(=O)c2ccccc2)OCCCC[C@@H](C)O3)cc1	24	·	–	–	·
O=S(=O)(c1cccc(F)c1)N1CC[C@H]2[C@H](CO)Nc3ccc(-c4cccc(F)c4)cc3[C@H]21	·	·	–	·	·
C=CCN1CCCc2c(-c3ccc(OCCO)cc3)noc2-c2cc(OC)c(OC)cc2CC1	–	·	–	–	·
N#Cc1ccc(C(=O)N(Cc2ccco2)c2c(N)n(Cc3ccccc3)c(=O)[nH]c2=O)cc1	–	–	–	–	33
O=C(C[C@@H]1C[C@@H]2c3cc(NC(=O)Nc4ccccc4)ccc3O[C@@H]2[C@H](CO)O1)NCCN1CCCCC1	–	·	–	–	·
O=C(C[C@H]1CC[C@H](NS(=O)(=O)c2ccc(F)cc2)[C@@H](CO)O1)NCc1ccc(Cl)c(Cl)c1	–	·	–	–	·
CN1C[C@@H]2[C@H](c3ccccc31)[C@H](CO)N2Cc1ccccc1F	–	·	–	–	·
CCC(=O)Oc1ccc(C(CC)C(CC)c2ccc(OC(=O)CC)cc2)cc1 (stereo not given)	–	–	42	–	–
